A selection: hits, their analogues and other compounds. The true share with any hit is near 1.8%.
IkB sig inh: IkB pathway inhibition in ABC-DLBCL cells; Potency, µM (top dose mostly 57.1 µM), for inactives: at the highest dose IkBa stabilization activation; AID 445; ABC-DLBCL IkBa-CBG/CBR dual luciferase ratio, 4 h; response scale: scaled: untreated 0%, proteasome inhibitor 100%; 110,000 compounds, 0.04% hits; active = well fitted curve in the direction sought with a large enough effect in the signal ratio, not every such curve was filed as active; inconclusive = small, poorly fitted or top-dose-only effect, or a change in a side signal; the % refers to the signal ratio;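 note: the direction sought is a rising ratio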
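In this assay, an IκBα–CBG68 fusion accumulates when IKK-driven degradation is blocked; native CBR normalizes for cell number. OCI-Ly3 cells were treated 4 h with compound and doxycycline, then green and red light read after Chroma-Glo addition.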
p53ts 32C kill: kills p53ts cells at the permissive temperature; H1299-p53A138V at 32C, ATP luminescence viability, 24 h; Potency, µM (titrated, usually from 46.1 µM), without a hit: at the highest dose activity change, negative = cytotoxicity, hits mostly cytotoxic; 130,000 compounds, 0.93% hits; AID 924;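 note: 0% = DMSO and -100% = full killing by reference compound; nearly all actives have a fitted effect of over 55% in size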
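Cells: H1299 p53ts (A138V), 600/well, pre-incubated 16–30 h at 37C. Cpd up to 46 uM, 24 h, 32C. Readout: ATPlite luminescence, 20 min RT. Normalization: DMSO vs tamoxifen 100 uM. AC50 by Hill equation.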
p53ts 39C tox: cytotoxicity in p53ts cells at nonpermissive temperature; AID 902; H1299-p53A138V viability at 39C, ATP luminescence, 24 h; 130,000 compounds, 1.5% hits; Potency, µM (highest dose often 46.1 µM), inactives show at the top dose activity change, negative = cell killing, most hits filed as cytotoxic; note: % is set by controls: 0 for no effect and ±100 for the full control effect; nearly all actives have a fitted effect of over 55% in size
Imprint erasure: induces erasure of genomic imprints in mouse ES cells; mouse ES Peg3-LacZ reporter, beta-gal luminescence, 40 h; Potency, µM (highest dose often 60.7 µM), for the others: at the top dose activity change, positive = activation, hits mostly activators; 110,000 compounds, 0.02% hits; AID 1948
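Each well holds 300 Peg3LacZ-Neo (maternal) female ES cells incubated 40 h at 37C, 5% CO2. LacZ is measured by BetaGlo luminescence, with AC50 and maximum efficacy derived from dose-response curves.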
Active calls of the source: *; [ ] = dose if it differs, or a comment. Unless noted, calls come from the whole dose curve; as a rule, active = well fitted curve in the direction sought with a large enough effect; inconclusive = small, poorly fitted or top-dose-only effect, or another doubt; inactive = no such curve, though single readings can be large; an effect the other way counts as inactive or inconclusive. Potency is the fitted concentration of half-maximal effect.

Screening Clc1ccccc1-c1nc(-n2ccnc2)c2ccccc2n1 returned IkB sig inh 0%[11.4 µM], p53ts 32C kill 14%, p53ts 39C tox 74% and Imprint erasure -20%.
O=C1c2sc3nc4ccccc4n3c2C(=O)N1c1ccccc1Cl was read as IkB sig inh inconclusive, p53ts 32C kill -2%, p53ts 39C tox -12% and Imprint erasure -12%.
CSc1ccccc1NC(=O)CCS(=O)(=O)c1nc(-c2ccc3c(c2)OCO3)cc(C(F)(F)F)n1 was read as IkB sig inh -2%, p53ts 32C kill inconclusive, p53ts 39C tox 4µM* and Imprint erasure -7%[10.9 µM].
For CCCCN(C)CCCNC(=O)Cn1ncc2c3ccccc3n(Cc3ccccc3F)c2c1=O the results were IkB sig inh 0%, p53ts 32C kill -4%, p53ts 39C tox 13µM* and Imprint erasure -6%[10.9 µM].
`Cc1ccccc1Nc1c(-c2ccc(N3CCOCC3)cc2)nc2ncccn12` gave IkB sig inh 2%, p53ts 32C kill 13µM*, p53ts 39C tox 4µM* and Imprint erasure -9%[10.9 µM].
Fc1ccc(-c2cn3cc(Cc4ccccc4Cl)sc3n2)cc1 was read as IkB sig inh inconclusive, p53ts 32C kill 7.9µM*, p53ts 39C tox 5µM* and Imprint erasure 26%[10.9 µM].
For CCCCCOC(=O)c1[nH]c2c(c1C)C(=O)C(C(=O)OC)C(C)C2 (stereo not drawn) the results were IkB sig inh inconclusive, p53ts 32C kill -11%, p53ts 39C tox -9% and Imprint erasure 2%.
For Cn1ccc2cc3c(cc21)CCN3C(=O)Nc1cccnc1 the results were IkB sig inh 0%, p53ts 32C kill 10µM*, p53ts 39C tox 10µM* and Imprint erasure -31%.
COCCN(CCOC)C(=O)c1ccc(Cc2nc3ccccc3[nH]2)cc1 was read as p53ts 32C kill 5% and p53ts 39C tox 13%.
For OC(COc1ccc(Br)cc1)CN1CCOCC1 (stereo not drawn) the results were IkB sig inh -1%, p53ts 32C kill 1%, p53ts 39C tox 3% and Imprint erasure 5%.
CCOc1ccc(-c2cc(C(=O)NCc3ccc(C)cc3)c3ccccc3n2)cc1 was read as IkB sig inh -2%, p53ts 32C kill 4%, p53ts 39C tox -24% and Imprint erasure -3%[10.9 µM].
Screening Cc1ccc(C(Nc2ccccn2)c2ccc3cccnc3c2O)cc1 (stereo not drawn) returned IkB sig inh inconclusive, p53ts 32C kill inconclusive, p53ts 39C tox inconclusive and Imprint erasure -17%[10.9 µM].
Cc1ccc(-n2nc3c(N4CCC(C(=O)NC(C)c5ccccc5)CC4)nnc(C)c3c2C)cc1 (stereo not drawn) was read as IkB sig inh inconclusive, p53ts 32C kill inconclusive, p53ts 39C tox 16µM* and Imprint erasure -6%[10.9 µM].
Cc1ccc(-n2ncc3c(NC4CCCCC4)ncnc32)cc1 was read as IkB sig inh inconclusive, p53ts 32C kill inconclusive, p53ts 39C tox 7.9µM* and Imprint erasure -10%[10.9 µM].
COc1ccc(C(=O)Nc2ccc(-c3nc4ncccc4o3)cc2)cc1 was read as IkB sig inh inconclusive, p53ts 32C kill 1%, p53ts 39C tox 23% and Imprint erasure -11%[10.9 µM].
For NC(N)=N[C@H](CC(=O)O)c1ccccc1 the results were IkB sig inh 0%[11.4 µM], p53ts 32C kill 5%[9.22 µM], p53ts 39C tox -8%[9.22 µM] and Imprint erasure -8%[10.9 µM].
For Cn1cc(C(=O)N2CCN(c3cccc(C(F)(F)F)c3)CC2)c2c3ccccc3n(C)c2c1=O the results were IkB sig inh inconclusive, p53ts 32C kill -5%, p53ts 39C tox 13µM* and Imprint erasure -3%[10.9 µM].
Screening COc1ccc2nc(NC(=O)c3nc(S(=O)(=O)Cc4ccccc4F)ncc3Cl)sc2c1 returned IkB sig inh 0%, p53ts 32C kill inconclusive, p53ts 39C tox 4µM* and Imprint erasure -40%[10.9 µM].
For c1ccc(-c2ccc(N3CCCC4(CCNCC4)C3)cc2)cc1 the results were IkB sig inh 5%[11.4 µM], p53ts 32C kill 20µM* and p53ts 39C tox 13µM*.
Screening Cc1ccc(O)c(NC(=O)c2ccc(Br)c(S(=O)(=O)N3CCCCC3)c2)c1 returned IkB sig inh inconclusive, p53ts 32C kill inconclusive, p53ts 39C tox inconclusive and Imprint erasure -19%[10.9 µM].
COc1ccccc1C(=O)Nc1ccccn1 was read as IkB sig inh 12%, p53ts 32C kill 10µM*, p53ts 39C tox 10µM* and Imprint erasure -79%.
Screening Cc1cc2nc(-c3cccc(NC(=O)c4ccc(Br)o4)c3C)oc2cc1C returned IkB sig inh inconclusive, p53ts 32C kill inconclusive, p53ts 39C tox inconclusive and Imprint erasure -24%.
O=C1[C@H]2[C@H]3C=C[C@@H](C4[C@H]3[C@@H]3C(=O)N(CN5CCSCC5)C(=O)[C@H]43)[C@H]2C(=O)N1CN1CCSCC1 (stereo partly drawn) was read as Imprint erasure -6%[10.9 µM].
For CC(NC(=O)c1ccc(NC(=O)c2nsc3ccccc23)cc1)c1ccccc1 (stereo not drawn) the results were IkB sig inh inconclusive, p53ts 32C kill inconclusive, p53ts 39C tox inconclusive and Imprint erasure -5%[10.9 µM].
For CC(=O)c1ccc2c(c1)N(CCCN1CCC(CCO)CC1)c1ccccc1S2 the results were IkB sig inh -2%[25.6 µM] and Imprint erasure -9%[16.8 µM].
Screening O=C(Nc1ccc(NC(=O)c2cc3ccccc3o2)cc1)c1ccccc1 returned IkB sig inh 3%, p53ts 32C kill -2%, p53ts 39C tox -2% and Imprint erasure -13%[10.9 µM].
`Cc1ccc(C)c(CN2C(=O)C(=O)c3ccccc32)c1` gave IkB sig inh 0%, p53ts 32C kill 15%, p53ts 39C tox -22% and Imprint erasure -22%[10.9 µM].
For CC(=O)c1c(C)[nH]c(C(=O)Nc2ccc(C)cn2)c1C the results were IkB sig inh 0%, p53ts 32C kill 2.5µM*, p53ts 39C tox 5µM* and Imprint erasure -79%.
Screening CC(C)c1ccccc1S(=O)(=O)c1cc(N)c2ncccc2c1[N+](=O)[O-] returned p53ts 32C kill 11%, p53ts 39C tox 3.2µM* and Imprint erasure -22%.
For O=C1c2c(O)cc(O)cc2O[C@@H](c2ccc(O)c(O)c2)[C@H]1O the results were IkB sig inh 2%, p53ts 32C kill 1% and p53ts 39C tox 21%.
For O=C(NCC1CCN(Cc2cccc(Cl)c2)CC1)Nc1cc(Cl)ccc1Cl the results were IkB sig inh inconclusive, p53ts 32C kill inconclusive, p53ts 39C tox 13µM* and Imprint erasure -15%[10.9 µM].
Cc1cccc(CS(=O)(=O)c2ncc(Cl)c(C(=O)Nc3nc4ccc(F)cc4s3)n2)c1 was read as IkB sig inh inconclusive, p53ts 32C kill 16µM*, p53ts 39C tox 10µM* and Imprint erasure -36%[10.9 µM].
Screening c1csc(-c2nnc(-c3ccc(N4CCOCC4)cc3)o2)c1 returned IkB sig inh 2%, p53ts 32C kill 13µM*, p53ts 39C tox 13µM* and Imprint erasure -63%.

Source: PubChem (National Center for Advancing Translational Sciences (NCATS))
